# Laboratory results taken from PubChem BioAssay (EPA / NIEHS).
# Records with an inconclusive call do not appear. Activity calls are given as the source filed them. Rule for the calls, unless noted: active = hit-call score of the fitted dose curve at least 0.9, where 1 is the maximum; inconclusive = response in the unintended direction; inactive = score below 0.9.
# Target: Estrogen receptor (Homo sapiens) (UniProt P03372)
# Experiment: CCTE_Deisenroth_AIME_384WELL_LUC_Active: CCTE's 384-well Estrogen Receptor Transactivation Assay with AIME metabolic competence (ERTA luciferase; metabolism positive), Deisenroth Lab (AID 2284030)
# Summary of the method: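 In this metabolism-positive format, a 2-hour exposure to alginate-immobilized rat S9 precedes a 24 hour luciferase transactivation readout in VM7Luc4E2 cells. Dosing spans 10 concentrations from 0.002 to 200 uM.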
# Sequence of Estrogen receptor (Homo sapiens) (P03372 whole entry, looked up): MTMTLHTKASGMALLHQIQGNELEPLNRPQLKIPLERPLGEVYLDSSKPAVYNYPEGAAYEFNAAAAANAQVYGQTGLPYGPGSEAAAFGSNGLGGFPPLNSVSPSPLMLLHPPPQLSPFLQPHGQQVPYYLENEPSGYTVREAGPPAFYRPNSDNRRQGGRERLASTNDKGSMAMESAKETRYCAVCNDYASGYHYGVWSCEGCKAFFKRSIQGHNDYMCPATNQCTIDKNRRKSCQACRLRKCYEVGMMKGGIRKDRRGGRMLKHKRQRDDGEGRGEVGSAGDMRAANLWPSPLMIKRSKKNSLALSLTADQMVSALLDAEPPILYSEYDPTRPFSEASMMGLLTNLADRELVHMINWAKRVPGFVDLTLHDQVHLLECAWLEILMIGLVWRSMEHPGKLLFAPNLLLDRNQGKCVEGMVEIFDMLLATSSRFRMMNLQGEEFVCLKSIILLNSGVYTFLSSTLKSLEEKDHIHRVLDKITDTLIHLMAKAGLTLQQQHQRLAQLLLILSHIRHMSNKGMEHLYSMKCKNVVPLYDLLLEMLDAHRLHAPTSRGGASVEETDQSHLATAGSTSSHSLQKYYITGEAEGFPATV
SMILES,outcome,AC50
CCN(CCC#N)c1ccc(N=Nc2c(Cl)cc([N+](=O)[O-])cc2Cl)cc1,inactive,–
O=S(=O)(O)c1ccccc1C=Cc1ccc(-c2ccc(C=Cc3ccccc3S(=O)(=O)O)cc2)cc1,inactive,–
O=C1C(N(CO)C(=O)NCO)N(CO)C(=O)N1CO (configuration not stated),inactive,–
CCCCC/C=C\CCC=O,inactive,–
CCOC(=O)CC,inactive,–
CCCCCc1ccc(Cl)cc1,inactive,–
O=S1(=O)OC(c2ccc(O)cc2)(c2ccc(O)cc2)c2ccccc21,inactive,–
O=C1CCCC1,inactive,–
CC(=O)OC(C)C,inactive,–
Cc1ccc(C(C)c2ccc(C)c(C)c2)cc1C,–,16 µM (active)
C=C1C2CCC(C2)C1(C)C (configuration not stated),inactive,–
NC(CO)(CO)CO,inactive,–
O=C(c1ccccc1)C1CCC1,inactive,–

# Test system: not listed separately
# Experiment: CCTE_Shafer_MEA_dev_firing_rate_mean: CCTE's Neural Network Formation Assay for Mean Firing Rate, Shafer Lab (AID 2284031; active = hit-call score of the fitted dose curve at least 0.9, where 1 is the maximum; inactive = score below 0.9;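 for AC50: curve fitted for loss of firing so AC50 reflects decreased mean firing rate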)
# Summary of the method: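 Spike frequency (spikes/recording length, averaged over active electrodes) was recorded on days 5, 7, 9 and 12 and collapsed to AUC; rat cortical cultures received compound continuously over 12 days of network development.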
SMILES,outcome,AC50
c1ccc2c(c1)ccc1cc3c(ccc4ccccc43)cc12,inactive,–
CC=CC(F)(F)C(F)(F)C(F)(F)F,inactive,–
CN(C)c1ccc(C(=N)c2ccc(N(C)C)cc2)cc1,–,2.67 µM (active)
COC(F)(F)C(F)(C(F)(F)F)C(F)(F)F,inactive,–
CC1(C)S[C@@H]2[C@H](NC(=O)COc3ccccc3)C(=O)N2[C@H]1C(=O)O,inactive,–
FC(F)=C(F)OC(F)(F)C(F)(F)C(F)(F)F,inactive,–
N[C@H]1C(O)O[C@H](CO)[C@H](O)[C@@H]1O (some centres not stated),inactive,–
CCOC(F)(F)C(F)(F)C(F)(F)C(F)(F)F,inactive,–

# Test system: not listed separately
# Experiment: CCTE_Shafer_MEA_dev_per_burst_spike_percent: CCTE's Neural Network Formation Assay for Percent of Spikes in a Burst, Shafer Lab (AID 2284032; active = hit-call score of the fitted dose curve at least 0.9, where 1 is the maximum; inactive = score below 0.9;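 for AC50: fitted as a decrease in burst spike percentage below DMSO baseline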)
# Summary of the method: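 Value is trapezoidal AUC over recordings on days 5, 7, 9 and 12 of the well-mean fraction of spikes falling in single-electrode bursts; rat cortical cultures exposed continuously from plating, treatment renewed DIV 5 and 9, fitted downward against DMSO.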
SMILES,outcome,AC50
c1ccc2c(c1)ccc1cc3c(ccc4ccccc43)cc12,inactive,–
CC=CC(F)(F)C(F)(F)C(F)(F)F,inactive,–
CN(C)c1ccc(C(=N)c2ccc(N(C)C)cc2)cc1,–,1.92 µM (active)
COC(F)(F)C(F)(C(F)(F)F)C(F)(F)F,inactive,–
CC1(C)S[C@@H]2[C@H](NC(=O)COc3ccccc3)C(=O)N2[C@H]1C(=O)O,inactive,–
FC(F)=C(F)OC(F)(F)C(F)(F)C(F)(F)F,inactive,–
N[C@H]1C(O)O[C@H](CO)[C@H](O)[C@@H]1O (some centres not stated),inactive,–
CCOC(F)(F)C(F)(F)C(F)(F)C(F)(F)F,inactive,–

# Target: Estrogen receptor (Homo sapiens) (UniProt P03372)
# Experiment: CCTE_Deisenroth_AIME_384WELL_LUC_Inactive: CCTE's 384-well Estrogen Receptor Transactivation Assay without AIME metabolic competence (ERTA luciferase; metabolism negative), Deisenroth Lab (AID 2284038);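 note: VM7Luc4E2 breast cells given medium preincubated 2 h with S9-free microspheres; hits raise estrogen receptor luciferase signal so potencies reflect agonists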
# Summary of the method: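 VM7Luc4E2 ER transactivation, luciferase bioluminescence after 24 h, using medium pre-incubated 2 h with S9-free alginate microspheres. Concentrations 0.002–200 uM; gain of signal fitted relative to 17beta-estradiol.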
row,SMILES,outcome
1,CCN(CCC#N)c1ccc(N=Nc2c(Cl)cc([N+](=O)[O-])cc2Cl)cc1,inactive
2,O=S(=O)(O)c1ccccc1C=Cc1ccc(-c2ccc(C=Cc3ccccc3S(=O)(=O)O)cc2)cc1,inactive
3,O=C1C(N(CO)C(=O)NCO)N(CO)C(=O)N1CO (configuration not stated),inactive
4,c1ccc2c(c1)ccc1cc3c(ccc4ccccc43)cc12,inactive
5,CCCCC/C=C\CCC=O,inactive
6,CCOC(=O)CC,inactive
7,CCCCCc1ccc(Cl)cc1,inactive
8,O=S1(=O)OC(c2ccc(O)cc2)(c2ccc(O)cc2)c2ccccc21,inactive
9,O=C1CCCC1,inactive
10,CC(=O)OC(C)C,inactive
11,Cc1ccc(C(C)c2ccc(C)c(C)c2)cc1C,inactive
12,C=C1C2CCC(C2)C1(C)C (configuration not stated),inactive
13,NC(CO)(CO)CO,inactive
14,O=C(c1ccccc1)C1CCC1,inactive

# Test system: not listed separately
# Experiment: CCTE_Deisenroth_AIME_384WELL_CTox_Inactive: Cytotoxicity Assessment (CTOX) in CCTE's 384-well Estrogen Receptor Transactivation Assay without AIME metabolic competence (metabolism negative), Deisenroth Lab (AID 2284039);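 note: cell viability via live-cell protease substrate cleaved to fluorescent probe; cells exposed 24 h to medium preincubated 2 h with alginate-water beads without S9; loss of fluorescence signal means loss of viability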
# Summary of the method: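 Metabolism-negative arm: chemicals (10-point, 0.002 - 200 uM) preincubated 2 h with alginate-water lids, medium moved onto VM7Luc4E2 cells for 24 h. Fluorescent live-cell protease readout; bidirectional curve fit.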
SMILES,AC50,outcome
CCN(CCC#N)c1ccc(N=Nc2c(Cl)cc([N+](=O)[O-])cc2Cl)cc1,100 µM (active),–
O=C1C(N(CO)C(=O)NCO)N(CO)C(=O)N1CO (configuration not stated),–,inactive
c1ccc2c(c1)ccc1cc3c(ccc4ccccc43)cc12,–,inactive
CCCCC/C=C\CCC=O,–,inactive
CCOC(=O)CC,–,inactive
CN(C)c1ccc(C(=N)c2ccc(N(C)C)cc2)cc1,31.1 µM (active),–
O=S1(=O)OC(c2ccc(O)cc2)(c2ccc(O)cc2)c2ccccc21,–,inactive
Oc1ccc(Cl)cc1Cc1cc(Cl)ccc1O,100 µM (active),–
CCCCCCCC[N+](C)(CCCCCCCC)CCCCCCCC,19.2 µM (active),–
C=C1C2CCC(C2)C1(C)C (configuration not stated),–,inactive
NC(CO)(CO)CO,–,inactive

# Test system: not listed separately
# Experiment: CCTE_Shafer_MEA_dev_active_electrodes_number: CCTE's Neural Network Formation Assay for Number of Active Electrodes, Shafer Lab (AID 2284040);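 for AC50: potency for loss of active electrodes versus DMSO so lower counts are hits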
# Procedure: CCTE_Shafer_MEA_dev assay is conducted using Axion Biosystems 48 well microelectrode array (MEA) plates and Maestro recording system. Each well of the MEA plate contains a grid of 16 microelectrodes embedded in the culture surface. Electrically active cells, such as neurons, can be cultured over the electrodes, and electrical activity in these cells can be recorded extracellularly. The spontaneous firing of neurons is captured from each electrode on a microsecond timescale providing both temporally and spatially precise data. […] The CCTE_Shafer_MEA_dev assay uses primary cultures of rat cortical neurons. Recordings are made on days post-plating 5, 7, 9 and 12. As these cultures mature over time, neural networks develop functional activity and form cohesive networks in which electrical activity can be highly coordinated. CCTE_Shafer_MEA_dev_active_electrodes_number is 1 of 19 assay components of the CCTE_Shafer_MEA_dev assay. It measures the number of electrodes in a well with a mean firing rate of at least 5 spikes (action potential firings) per minute during a recording in a microelectrode array (MEA) using Axion Biosystems Maestro 768 channel amplifier with the AxIS adaptive spike detector. To collapse across multiple recordings made on days post-plating 5, 7, 9 and 12, the trapezoidal area-under-the-curve of the component is calculated.Data from the assay component CCTE_Shafer_MEA_dev_active_electrodes_number was analyzed into 1 assay endpoint. This assay endpoint, CCTE_Shafer_MEA_dev_active_electrodes_number, was analyzed in the negative analysis fitting direction relative to DMSO as the negative control and baseline of activity. Using a type of functional reporter, gain or loss-of-signal activity can be used to understand electrical activity.
# On the day prior to culture, each well was coated thoroughly with 150 uL of 0.05% polyethyleneimine (PEI, Sigma Cat P3143) in 50 mM HEPES (Sigma Cat H7523) at a pH of 8. The plate was incubated at 37C for one hour. PEI was rinsed out with 500 uL of sterile water three times. Plates were stored at 4C until the day of culture. This culture was plated at a seeding density of 1.5 x 10^5 cells/well on a 48-well MEA plate, prepared as described above. Cells were administered via a 25 uL media/laminin ([…]; Sigma Cat L2020-1MG) drop directly onto the microelectrode array, as adding the cells with the laminin results in better attachment than pre-coating with laminin. After 2 hours, an additional 475 uL of cortical media was added and the cells returned to the incubator. Exposure starts at day 0 of plating and is continued over twelve days of network development until the experiment is terminated. Cells are fed with fresh medium on DIV 5 and 9, following the recordings on those days. The entire volume of media in the well is exchanged and any vehicle or compound treatment is renewed. Complete details are found in OP-NHEERL/ISTD/SBB/TJS/2015-03-r0 (available on request, email shafer.tim@epa.gov). Measurement of the electrical activity is non-invasive, and recordings can be made from the same plate over multiple different days of the culture. In cortical neurons, this allows for the measurement of extracellular action potentials over the period during which networks form in the MEA plate.
SMILES,outcome,AC50
c1ccc2c(c1)ccc1cc3c(ccc4ccccc43)cc12,inactive,–
CC=CC(F)(F)C(F)(F)C(F)(F)F,inactive,–
CN(C)c1ccc(C(=N)c2ccc(N(C)C)cc2)cc1,–,2.89 µM (active)
COC(F)(F)C(F)(C(F)(F)F)C(F)(F)F,inactive,–
CC1(C)S[C@@H]2[C@H](NC(=O)COc3ccccc3)C(=O)N2[C@H]1C(=O)O,inactive,–
CCOC(F)(F)C(F)(F)C(F)(F)C(F)(F)F,inactive,–

# Target: Estrogen receptor (Homo sapiens) (UniProt P03372)
# Experiment: CCTE_Deisenroth_AIME_384WELL_LUC_Shift: CCTE's 384-well Estrogen Receptor Transactivation Assay with AIME metabolic competence data shift (ERTA luciferase; difference in metabolism positive and negative), Deisenroth Lab (AID 2284041; active = hit-call score of the fitted dose curve at least 0.9, where 1 is the maximum; inactive = score below 0.9;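 note: shift is response with S9 minus without S9 so positive means metabolism raised ER signal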)
# Summary of the method: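 Here, parent compounds undergo 2 h phase I metabolism by PB/BNF-induced rat S9 before 24 h transactivation in VM7Luc4E2 cells; the curve models S9-positive minus S9-negative response over a 10-point series.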
SMILES,outcome,AC50
CCN(CCC#N)c1ccc(N=Nc2c(Cl)cc([N+](=O)[O-])cc2Cl)cc1,inactive,–
O=S(=O)(O)c1ccccc1C=Cc1ccc(-c2ccc(C=Cc3ccccc3S(=O)(=O)O)cc2)cc1,inactive,–
O=C1C(N(CO)C(=O)NCO)N(CO)C(=O)N1CO (configuration not stated),inactive,–
c1ccc2c(c1)ccc1cc3c(ccc4ccccc43)cc12,inactive,–
CCCCC/C=C\CCC=O,inactive,–
CCOC(=O)CC,inactive,–
CCCCCc1ccc(Cl)cc1,inactive,–
CN(C)c1ccc(C(=N)c2ccc(N(C)C)cc2)cc1,inactive,–
O=S1(=O)OC(c2ccc(O)cc2)(c2ccc(O)cc2)c2ccccc21,inactive,–
Oc1ccc(Cl)cc1Cc1cc(Cl)ccc1O,inactive,–
O=C1CCCC1,inactive,–
CC(=O)OC(C)C,inactive,–
CCCCCCCC[N+](C)(CCCCCCCC)CCCCCCCC,inactive,–
Cc1ccc(C(C)c2ccc(C)c(C)c2)cc1C,–,0.000413 µM (active)
C=C1C2CCC(C2)C1(C)C (configuration not stated),inactive,–
NC(CO)(CO)CO,inactive,–
O=C(c1ccccc1)C1CCC1,inactive,–
